The source of these data is PubChem BioAssay (NCATS).

Results filed as inconclusive are left out. Calls of active or inactive are those of the source. Unless noted, the call rests on the fitted dose curve; in most records, active means well fitted curve in the direction sought with a large enough effect; inconclusive means small, poorly fitted or top-dose-only effect, or another doubt; inactive means no such curve, though single readings can be large; an effect the other way counts as inactive or inconclusive.

Assay [1] addresses Estrogen receptor (Homo sapiens) (UniProt P03372). The assay can be described thus: qHTS assay for small molecule antagonists of estrogen receptor alpha signaling (AID 588513; active means well fitted curve in the direction sought with a large enough effect in the signal ratio, with a control signal flat, not every such curve was filed as active; the % refers to the signal ratio; further: on the % scale 0 is the no-effect control and ±100 the full control effect). In a few lines: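 ER-alpha-UAS-bla GripTite HEK 293 cells in medium with 2% charcoal/dextran-treated FBS were preincubated 4 h at 37 C, dosed with compound (1:2 titration), stimulated with 0.5nM 17-beta-estradiol for 18 h, then read by CCF4 beta-lactamase fluorescence.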
(In general: qHTS replaces the single test concentration by a dilution series.)

The target is the same in assay [2]. The assay can be described thus: qHTS assay for small molecule agonists of estrogen receptor alpha signaling (AID 588514; calls by dose curve;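 further: 0% = vehicle only and 100% = reference agonist; nearly all actives have a fitted effect of over 70% in size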). In short, it runs like this: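 Cells were plated at 5000/well, incubated 4 hrs at 37 C, dosed with compound titration series, incubated 18 hrs at 37 C, loaded with CCF4 dye for 2 hrs at RT, then fluorescence was read.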
For assay [3], the target named is Glucocorticoid receptor (Homo sapiens) (UniProt P04150). The assay can be described thus: qHTS assay for small molecule antagonists of glucocorticoid receptor signaling (AID 588533; active means well fitted inhibition curve with a large enough effect in the signal ratio, with a control signal flat, not every such curve was filed as active; the % refers to the signal ratio;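 further: cells stimulated with 2 nM dexamethasone as agonist; on the % scale 0 is the no-effect control and ±100 the full control effect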). In short, it runs like this:
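Antagonist-mode qHTS: compound titrations added to GRE-bla HeLa cells, then dexamethasone 2 nM final; 18 h, 37 C. CCF4 FRET fluorescence normalized to dexamethasone and DMSO; IC50 from Hill fit.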

Assay [4] has as its target Peroxisome proliferator-activated receptor delta (Homo sapiens) (UniProt Q03181). The assay can be described thus: qHTS assay for small molecule agonists of peroxisome proliferator-activated receptor delta signaling (AID 588534; calls by dose curve;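 further: 0% = DMSO basal wells and 100% = positive control agonist at 10 µM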). In a few lines:
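Fluorescence from CCF4 substrate cleavage by beta-lactamase reporter, read 2 hrs at RT, measured agonist activity. Compounds were tested with 18 hrs exposure at 37 C. Concentration-response data fitted to Hill equation.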

Assay [5] has as its target Peroxisome proliferator-activated receptor gamma (Homo sapiens) (UniProt P37231). As to the kind of experiment: qHTS assay for small molecule agonists of peroxisome proliferator-activated receptor gamma signaling (AID 588536; active means well fitted curve in the direction sought with a large enough effect in the signal ratio, with a control signal flat, not every such curve was filed as active; the % refers to the signal ratio;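 further: 0% = DMSO basal wells and 100% = rosiglitazone at 2 µM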). In short, it runs like this: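 Ratiometric blue/green fluorescence (405 nm excitation; 460 and 530 nm emission) from CCF4-loaded HEK293 reporter cells serves as signal. Exposure to test compounds lasts 16 h at 37 C in medium containing 1% charcoal/dextran-treated serum.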

Assay [6] deals with Vitamin D3 receptor (Homo sapiens) (UniProt P11473). As to the kind of experiment: qHTS assay for small molecule antagonists of vitamin D receptor signaling (AID 588541; calls by dose curve;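 further: receptor activated by calcitriol during compound treatment; series mostly up to about 77 µM; on the % scale 0 is the no-effect control and ±100 the full control effect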). In a few lines:
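VDR-UAS-bla HEK293T cells (2000/well, 2% charcoal-stripped FBS) were treated with titrated compounds plus 1-alpha,25-dihydroxyvitamin D3 (50 nM or 3 nM final) for 16 h at 37 C. CCF4 beta-lactamase fluorescence was read; Hill fits gave IC50.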

A short description of assay [7]: qHTS assay for small molecule agonists of retinoid X receptor alpha signaling (AID 588544; calls by dose curve;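 on activation: 0% = DMSO basal wells and 100% = reference agonist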). The following applies: HEK293T RXRa-UAS-bla, beta-lactamase reporter, 18 h; 530 nm emission.
For assay [8], the target named is Retinoic acid receptor RXR-alpha (Homo sapiens) (UniProt P19793). Described as above.
Chain of Retinoic acid receptor RXR-alpha (Homo sapiens) (P19793 whole entry, looked up): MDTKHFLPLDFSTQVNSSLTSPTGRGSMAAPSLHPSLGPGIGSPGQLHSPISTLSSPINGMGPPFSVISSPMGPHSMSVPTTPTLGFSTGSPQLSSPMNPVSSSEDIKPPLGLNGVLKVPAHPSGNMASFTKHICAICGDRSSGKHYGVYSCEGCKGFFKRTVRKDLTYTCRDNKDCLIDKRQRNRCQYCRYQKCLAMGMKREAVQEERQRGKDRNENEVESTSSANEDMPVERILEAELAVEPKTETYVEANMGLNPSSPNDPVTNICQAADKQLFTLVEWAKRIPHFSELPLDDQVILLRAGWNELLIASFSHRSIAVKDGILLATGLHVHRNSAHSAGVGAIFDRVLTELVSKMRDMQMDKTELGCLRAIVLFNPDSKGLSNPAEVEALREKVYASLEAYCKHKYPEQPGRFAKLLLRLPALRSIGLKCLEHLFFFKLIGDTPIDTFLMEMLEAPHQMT
A short description of assay [9]: qHTS assay for small molecule antagonists of retinoid X receptor alpha signaling (AID 588546; active means well fitted inhibition curve with a large enough effect in the signal ratio, with a control signal flat, not every such curve was filed as active; the % refers to the signal ratio;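 further: cells stimulated with 9-cis-retinoic acid as agonist; on the % scale 0 is the no-effect control and ±100 the full control effect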). The following applies: HEK293T RXRa-UAS-bla, beta-lactamase ratio, antagonist mode; measured here: W530 green channel, cytotoxicity proxy. In a few lines:
(§1)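 Beta-lactamase reporter inhibition, read as CCF4 fluorescence ratio (ex 405, em 460/530 nm) after 2 h at RT. HEK293T UAS-bla cells, 2500/well, were stimulated with 9-cis-RA at 500 or 100 nM final alongside test compound for 18 h at 37 C.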

Assay [10] concerns the target Retinoic acid receptor RXR-alpha (Homo sapiens) (UniProt P19793). Described as above. The following applies: HEK293T RXRa-UAS-bla, beta-lactamase ratio, antagonist mode. In a few lines:
as §1

Assay [11] deals with Thyroid hormone receptor beta (Homo sapiens) (UniProt P10828). As to the kind of experiment: qHTS assay for small molecule antagonists of thyroid hormone receptor beta signaling (AID 588547; active means well fitted inhibition curve with a large enough effect in the signal ratio, with a control signal flat, not every such curve was filed as active; the % refers to the signal ratio). Conditions: TR-UAS-bla HEK293, beta-lactamase ratio, antagonist mode, 18 h. In a few lines:
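TR-UAS-bla GripTite HEK293 cells in 2% charcoal/dextran FBS medium were preincubated 4 h at 37 C, given compound (0.59 nM to 92 uM) plus 0.4 nM T3 (final) for 18 h, then CCF4 for 2 h at RT; Hill fit gave IC50.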

Assay [12] can be described thus: qHTS assay for environmental chemicals that activate the Aryl hydrocarbon Receptor (AhR) signaling pathway (AID 651777). Further: nearly all actives have a fitted effect of over 15% in size. Further: potency means the concentration at half of the fitted maximal effect. On activation: % of control where 0% means no effect. Conditions: 1A2-DRE human hepatoma cells, luciferase, 24 h; activation: stronger effect = higher value. In a few lines:
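Luminescence (One-Glo, 30 min, room temperature) reports AhR-driven luciferase in stably transfected human hepatoma cells bearing DRE and CYP1A2 promoter. Cells (1,200/well) were treated with compound for 24 hr at 37 C in qHTS format.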

Assay [13] deals with Peroxisome proliferator-activated receptor alpha (Homo sapiens) (UniProt Q07869). As to the kind of experiment: qHTS assay for small molecule agonists of the peroxisome proliferator-activated receptor alpha (PPARalpha) signaling pathway (AID 651778). Further: % of control where 0% means no effect. Conditions: PathHunter PPARalpha complementation, chemiluminescence, 6 h; max response: stronger effect = higher value. In a few lines: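 Cells plated at 2,000/well and held overnight at 37 C, 5% CO2, then compound added by pin tool for 6 hr; after PathHunter detection reagent and 60 min at room temperature, chemiluminescence from enzyme complementation was read.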
Chain of Peroxisome proliferator-activated receptor alpha (Homo sapiens) (Q07869 whole entry, looked up): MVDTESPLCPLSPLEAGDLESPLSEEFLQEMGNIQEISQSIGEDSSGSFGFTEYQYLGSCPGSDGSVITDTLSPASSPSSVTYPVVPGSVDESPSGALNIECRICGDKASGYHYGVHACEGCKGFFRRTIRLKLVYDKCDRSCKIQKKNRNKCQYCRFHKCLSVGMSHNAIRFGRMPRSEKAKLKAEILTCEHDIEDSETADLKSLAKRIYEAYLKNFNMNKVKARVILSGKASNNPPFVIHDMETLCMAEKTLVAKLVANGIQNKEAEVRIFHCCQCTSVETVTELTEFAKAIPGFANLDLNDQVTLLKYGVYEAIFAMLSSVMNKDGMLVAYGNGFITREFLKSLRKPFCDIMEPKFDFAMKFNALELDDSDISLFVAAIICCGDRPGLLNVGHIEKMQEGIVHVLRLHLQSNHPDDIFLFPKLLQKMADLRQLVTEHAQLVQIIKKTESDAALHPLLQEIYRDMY

Assay [14] can be described thus: qHTS assay for small molecule agonists of the antioxidant response element (ARE) signaling pathway measured by Nrf2-dependant transcriptional activity (AID 720636; active means well fitted curve in the direction sought with a large enough effect in the repeat runs; an effect the other way counts as inactive or inconclusive; further: % of control where 0% means no effect). In a few lines: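 Nrf2-dependent transcription read as ONE-Glo luciferase signal from ARE-luc HepG2 reporter cells after 16 hr compound treatment at 37 C, 5% CO2, in assay medium with 1% dialyzed FBS.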

A short description of assay [15]: qHTS assay for small molecule agonists of the antioxidant response element (ARE) signaling pathway measured by Nrf2-dependant transcriptional activity - cell viability counter screen (AID 720653; active means well fitted curve in the direction sought with a large enough effect in the repeat runs; an effect the other way counts as inactive or inconclusive; further: on the % scale 0 is the no-effect control and ±100 the full control effect). The following applies: ARE-bla HepG2 viability, CellTiter-Glo ATP luminescence, 16 h; max response: stronger effect = lower value. In a few lines: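 ARE-bla HepG2 cells (2,000/well) rested 5 hrs at 37C/5% CO2, then exposed to compounds in DMSO for 16 hrs. Viability was read in the same wells as intracellular ATP by luminescence, 30 min at room temperature after reagent addition.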

The nature of assay [16]: qHTS assay for cell viability of HEK293 cells (AID 743288). Further: on the % scale 0 is the no-effect control and ±100 the full control effect; nearly all actives have a fitted effect of over 50% in size. The following applies: ATP luminescence (CellTiter-Glo), 18 h; max response: stronger effect = lower value. In a few lines: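 Parental HEK293 cells were seeded at 2,000 cells/well, rested at least 5 h at 37 C, then exposed to compounds in DMSO for 18 h at 37 C. Viability was read as ATP-dependent luciferase luminescence after 30 min at room temperature.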

Assay [17] is described as follows: qHTS assay for cell viability of the p53RE-bla HCT-116 cell line (AID 743292). Further: on the % scale 0 is the no-effect control and ±100 the full control effect; nearly all actives have a fitted effect of over 55% in size. In a few lines:
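ATP-based luminescent viability (CellTiter-Glo, 30 min RT) after 16 h compound treatment at 37 C of p53RE-bla HCT-116 cells, seeded at 4,000 cells/well and rested 5 h before dosing.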

Assay [18] concerns the target Peroxisome proliferator-activated receptor gamma (Homo sapiens) (UniProt P37231). The assay can be described thus: qHTS assay for small molecule antagonists of peroxisome proliferator-activated receptor gamma signaling (AID 588537; active means well fitted inhibition curve with a large enough effect in the signal ratio, with a control signal flat, not every such curve was filed as active; the % refers to the signal ratio;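 further: reporter cells co-stimulated with 50 nM rosiglitazone agonist during compound treatment; % of control where 0% means no effect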). In short, it runs like this:
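We seeded GeneBLAzer HEK293 reporter cells at 3000 per well, allowed 6-6.5 h attachment at 37 C, then co-treated with test compound titrations and 50 nM rosiglitazone overnight (16 h). Inhibition was quantified from 460/530 nm emission ratios.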

In assay [19] the target is Thyroid hormone receptor beta (Homo sapiens) (UniProt P10828). The assay can be described thus: qHTS assay for small molecule agonists of thyroid hormone receptor beta signaling (AID 588545; calls by dose curve;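 further: 0% = DMSO only and 100% = 10 nM T3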). In short, it runs like this:
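TR-UAS-bla GripTite HEK 293 cells (2500/well, medium with 2% charcoal/dextran FBS) were treated in agonist mode for 18 h at 37 C, titrated. Beta-lactamase was read by CCF4 ratio after 2 h; normalized to 10 nM T3 (100%) and DMSO, Hill-fitted for EC50 and efficacy.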

The nature of assay [20]: qHTS assay for small molecule activators of the p53 signaling pathway (AID 651743; active means well fitted activation curve with a large enough effect in the signal ratio, not every such curve was filed as active; the % refers to the signal ratio; further: series mostly up to about 92 µM; % of control where 0% means no effect). Conditions: HCT-116 p53RE-bla, beta-lactamase FRET ratio, 16 h; activation: stronger effect = higher value. In a few lines: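 Cell-based beta-lactamase reporter (p53 response elements, HCT-116 background). After a 5-hour preincubation, cells received compound for 16 hours at 37 C; substrate development ran 2 hours at room temperature.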

Chain of Peroxisome proliferator-activated receptor gamma (Homo sapiens) (P37231 whole entry, looked up): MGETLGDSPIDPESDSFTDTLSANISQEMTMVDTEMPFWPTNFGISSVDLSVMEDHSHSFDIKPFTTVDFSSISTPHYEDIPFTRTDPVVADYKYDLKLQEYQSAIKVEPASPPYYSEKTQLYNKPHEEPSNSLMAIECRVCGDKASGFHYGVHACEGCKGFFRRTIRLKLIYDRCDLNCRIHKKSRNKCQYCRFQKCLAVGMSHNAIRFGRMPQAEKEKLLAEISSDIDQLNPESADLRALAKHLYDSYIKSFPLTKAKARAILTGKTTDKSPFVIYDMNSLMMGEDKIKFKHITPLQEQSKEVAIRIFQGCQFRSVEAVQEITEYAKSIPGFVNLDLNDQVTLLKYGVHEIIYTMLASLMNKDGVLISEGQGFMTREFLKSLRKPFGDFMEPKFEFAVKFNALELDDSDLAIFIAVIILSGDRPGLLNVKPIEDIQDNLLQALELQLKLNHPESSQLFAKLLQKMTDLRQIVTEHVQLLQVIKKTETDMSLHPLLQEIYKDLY
Chain of Estrogen receptor (Homo sapiens) (P03372 whole entry, looked up): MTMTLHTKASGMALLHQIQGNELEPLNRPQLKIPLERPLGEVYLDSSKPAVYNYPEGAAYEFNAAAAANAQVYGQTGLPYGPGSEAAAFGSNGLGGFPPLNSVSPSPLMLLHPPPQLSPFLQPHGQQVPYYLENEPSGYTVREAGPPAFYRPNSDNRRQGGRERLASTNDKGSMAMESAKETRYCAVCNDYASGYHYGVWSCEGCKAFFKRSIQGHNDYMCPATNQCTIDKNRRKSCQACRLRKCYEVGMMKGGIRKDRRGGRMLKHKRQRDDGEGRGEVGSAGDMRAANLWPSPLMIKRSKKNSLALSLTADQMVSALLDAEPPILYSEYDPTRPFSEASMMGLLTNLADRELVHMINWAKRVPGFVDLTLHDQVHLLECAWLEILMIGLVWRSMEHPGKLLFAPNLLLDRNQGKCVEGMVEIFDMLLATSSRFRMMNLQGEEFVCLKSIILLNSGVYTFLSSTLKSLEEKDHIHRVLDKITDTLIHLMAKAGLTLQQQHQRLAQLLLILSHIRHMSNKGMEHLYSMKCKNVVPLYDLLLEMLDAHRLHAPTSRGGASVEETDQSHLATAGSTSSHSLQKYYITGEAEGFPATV
Chain of Peroxisome proliferator-activated receptor delta (Homo sapiens) (Q03181 whole entry, looked up): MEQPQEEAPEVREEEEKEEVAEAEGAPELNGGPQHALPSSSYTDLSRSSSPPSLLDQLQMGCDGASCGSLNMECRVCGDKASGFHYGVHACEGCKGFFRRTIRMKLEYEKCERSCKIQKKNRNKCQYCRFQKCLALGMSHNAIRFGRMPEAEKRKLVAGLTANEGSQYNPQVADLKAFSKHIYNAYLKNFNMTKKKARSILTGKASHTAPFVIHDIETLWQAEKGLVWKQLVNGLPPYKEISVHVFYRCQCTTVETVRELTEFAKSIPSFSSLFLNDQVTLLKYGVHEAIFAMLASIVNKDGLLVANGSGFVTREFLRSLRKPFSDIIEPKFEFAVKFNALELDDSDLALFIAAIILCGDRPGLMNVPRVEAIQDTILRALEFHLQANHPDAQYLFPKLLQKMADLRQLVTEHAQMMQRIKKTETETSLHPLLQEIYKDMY
Chain of Glucocorticoid receptor (Homo sapiens) (P04150 whole entry, looked up): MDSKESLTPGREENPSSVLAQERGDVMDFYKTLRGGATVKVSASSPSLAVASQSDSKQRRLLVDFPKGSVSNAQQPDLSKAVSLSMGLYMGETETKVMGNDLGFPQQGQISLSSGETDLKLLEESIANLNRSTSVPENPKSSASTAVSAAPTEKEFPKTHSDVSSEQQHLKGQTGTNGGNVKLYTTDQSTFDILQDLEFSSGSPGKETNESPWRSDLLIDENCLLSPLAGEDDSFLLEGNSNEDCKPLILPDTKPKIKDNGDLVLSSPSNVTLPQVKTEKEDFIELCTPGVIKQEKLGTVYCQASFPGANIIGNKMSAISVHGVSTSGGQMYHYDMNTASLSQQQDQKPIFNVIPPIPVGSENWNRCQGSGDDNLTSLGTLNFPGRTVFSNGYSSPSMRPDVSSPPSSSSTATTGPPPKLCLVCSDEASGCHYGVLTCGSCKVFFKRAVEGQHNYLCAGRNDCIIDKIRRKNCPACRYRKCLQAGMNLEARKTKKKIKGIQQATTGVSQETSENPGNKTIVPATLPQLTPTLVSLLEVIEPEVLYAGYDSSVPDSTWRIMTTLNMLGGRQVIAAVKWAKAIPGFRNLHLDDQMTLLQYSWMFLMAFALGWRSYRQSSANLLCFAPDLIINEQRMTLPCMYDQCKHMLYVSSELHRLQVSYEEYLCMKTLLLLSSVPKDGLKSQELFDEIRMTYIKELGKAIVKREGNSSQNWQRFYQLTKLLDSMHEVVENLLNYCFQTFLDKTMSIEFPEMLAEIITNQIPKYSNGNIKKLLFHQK
Chain of Vitamin D3 receptor (Homo sapiens) (P11473 whole entry, looked up): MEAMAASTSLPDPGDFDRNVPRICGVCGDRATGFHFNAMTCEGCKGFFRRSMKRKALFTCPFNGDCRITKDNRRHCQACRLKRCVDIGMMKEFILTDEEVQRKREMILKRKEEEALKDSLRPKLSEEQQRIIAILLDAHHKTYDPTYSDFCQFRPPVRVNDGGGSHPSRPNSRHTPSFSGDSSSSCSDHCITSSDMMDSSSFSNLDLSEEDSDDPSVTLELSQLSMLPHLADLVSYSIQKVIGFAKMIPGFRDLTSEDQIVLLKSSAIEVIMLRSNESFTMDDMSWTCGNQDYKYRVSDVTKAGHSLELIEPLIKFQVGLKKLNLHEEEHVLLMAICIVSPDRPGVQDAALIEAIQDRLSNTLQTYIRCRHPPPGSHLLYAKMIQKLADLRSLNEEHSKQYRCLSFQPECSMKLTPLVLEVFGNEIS
Chain of Thyroid hormone receptor beta (Homo sapiens) (P10828 whole entry, looked up): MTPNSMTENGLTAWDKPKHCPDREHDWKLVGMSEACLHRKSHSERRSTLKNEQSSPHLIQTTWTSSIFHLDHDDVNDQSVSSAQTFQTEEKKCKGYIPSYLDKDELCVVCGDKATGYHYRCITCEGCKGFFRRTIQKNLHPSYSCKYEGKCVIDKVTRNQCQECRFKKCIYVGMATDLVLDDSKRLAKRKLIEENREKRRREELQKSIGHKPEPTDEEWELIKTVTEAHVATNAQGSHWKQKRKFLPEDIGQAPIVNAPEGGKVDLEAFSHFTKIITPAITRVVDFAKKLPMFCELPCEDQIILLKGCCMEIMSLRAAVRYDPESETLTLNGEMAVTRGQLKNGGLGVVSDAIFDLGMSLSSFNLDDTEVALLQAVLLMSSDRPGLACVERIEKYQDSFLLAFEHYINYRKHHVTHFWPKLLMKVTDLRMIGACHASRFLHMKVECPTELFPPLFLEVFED

As to `O=C(NC(=O)c1c(F)cccc1F)Nc1ccc(OC(F)(F)C(F)OC(F)(F)F)c(Cl)c1` (stereo unspecified), the Potency result in [1], in assay [2], in [3], in assay [5], in assay [6] and in [8] was “inactive” throughout. In addition, the Potency result in assay [14] and in [17] was “inactive” throughout. For the same compound, the outcome in [4] was inactive. Further, the max response in assay [7] was -12.6%; in [9], -11.8%; in [10] it was -13% (inactive); in [13] it was 0.139% (inactive); in assay [15] it was -4.81% (inactive); in assay [16] it was -16.7% (inactive). In assay [11], the activity change % (negative = inhibition) was 12.3% (inactive). Further, the activation in [12] was 1.49% (inactive).
Take `CC(C)(c1ccccc1)c1cc(-n2nc3ccccc3n2)c(O)c(C(C)(C)c2ccccc2)c1`: the Potency entry in assay [1], in assay [2], in assay [3], in [5], in assay [18] and in [6] was “inactive” each time. Besides, the Potency result in assay [8], in [19], in [14] and in assay [17] was “inactive” throughout. For the same compound, the compound was called inactive in assay [4]. For the same compound, the max response in assay [7] is -5.71%; in assay [9], -10.8%; in assay [10], 0.796% (inactive); in [13], -0.734% (inactive); in [15], 4.77% (inactive); in [16], -7.76% (inactive). Besides, the figures for the activation in assay [20] and in assay [12] were -0.652% (inactive) and -0.0851% (inactive), respectively.
On to `CCOP(=S)(OCC)Oc1cnc2ccccc2n1`, for which the Potency result in [1], in assay [2], in assay [3], in [5], in assay [18] and in [17] was “inactive” throughout. Besides, the max response was 6.33% in [9]; -25.5% (inactive) in assay [10]; -1.06% (inactive) in assay [13]; 3.82% (inactive) in assay [15]; -3.73% (inactive) in assay [16]. In [11], the activity change % (negative = inhibition) is -0.975% (inactive). The activation in assay [20] is 6.75% (inactive). For the same compound, the Potency in assay [12] was 35.5 µM (active).
Turning to `CSC(=O)c1c(C(F)F)nc(C(F)(F)F)c(C(=O)SC)c1CC(C)C`, the Potency entry in [1], in assay [2], in assay [5], in assay [18], in assay [6] and in assay [19] was “inactive” throughout. The Potency entry in assay [14] and in assay [17] was “inactive” each time. In assay [4], the compound was called inactive. In addition, the max response in assay [9] was -14.1%; in assay [10] it was -15.4% (inactive); in assay [13], 6.5% (inactive); in assay [15], -2.65% (inactive); in [16] it was -16.9% (inactive). The activity change % (negative = inhibition) in assay [11] is -31.5% (inactive). Besides, the activation in [20] is -0.469% (inactive); in assay [12] it was 1.06% (inactive).
As for `CC(C)(C)C(=O)[C@@H](Oc1ccc(Cl)cc1)n1cncn1`, the Potency entry in assay [1], in assay [2], in [3], in [5], in assay [18] and in assay [8] was “inactive” throughout. The Potency entry in [19], in assay [14] and in assay [17] was “inactive” in each case. Moreover, in [4], the compound was classed as inactive. In addition, the max response in assay [7] was 9.03%; in [9] it was -6.66%; in assay [10], 9.68% (inactive); in assay [13] it was -2.73% (inactive); in assay [15], 0.855% (inactive); in [16], -4.89% (inactive). Besides, the activity change % (negative = inhibition) in [11] was -10.6% (inactive). Also, the activation in assay [20] was 0.216% (inactive); in [12], 5.12% (inactive).
